# Article PMC4336329 (PLoS ONE, 2015)
# The whole screen tested about 310,000 compounds, of which about 14,000 (4.5%) showed an effect of 50% or more. The effect is printed as a negative number. Shown is part of a subset that was picked to be rich in strong results.
# Biological target: human ether-à-go-go-related gene (hERG) potassium channel (human, UniProt Q12809)
# Assay: primary screen, population patch clamp on CHO cells stably expressing hERG; higher = less effect of the substance
# 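Also: peak tail current of the secondary pulse compared with the same well before compound.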
# Sequence of human ether-à-go-go-related gene (hERG) potassium channel (Q12809 whole entry, looked up): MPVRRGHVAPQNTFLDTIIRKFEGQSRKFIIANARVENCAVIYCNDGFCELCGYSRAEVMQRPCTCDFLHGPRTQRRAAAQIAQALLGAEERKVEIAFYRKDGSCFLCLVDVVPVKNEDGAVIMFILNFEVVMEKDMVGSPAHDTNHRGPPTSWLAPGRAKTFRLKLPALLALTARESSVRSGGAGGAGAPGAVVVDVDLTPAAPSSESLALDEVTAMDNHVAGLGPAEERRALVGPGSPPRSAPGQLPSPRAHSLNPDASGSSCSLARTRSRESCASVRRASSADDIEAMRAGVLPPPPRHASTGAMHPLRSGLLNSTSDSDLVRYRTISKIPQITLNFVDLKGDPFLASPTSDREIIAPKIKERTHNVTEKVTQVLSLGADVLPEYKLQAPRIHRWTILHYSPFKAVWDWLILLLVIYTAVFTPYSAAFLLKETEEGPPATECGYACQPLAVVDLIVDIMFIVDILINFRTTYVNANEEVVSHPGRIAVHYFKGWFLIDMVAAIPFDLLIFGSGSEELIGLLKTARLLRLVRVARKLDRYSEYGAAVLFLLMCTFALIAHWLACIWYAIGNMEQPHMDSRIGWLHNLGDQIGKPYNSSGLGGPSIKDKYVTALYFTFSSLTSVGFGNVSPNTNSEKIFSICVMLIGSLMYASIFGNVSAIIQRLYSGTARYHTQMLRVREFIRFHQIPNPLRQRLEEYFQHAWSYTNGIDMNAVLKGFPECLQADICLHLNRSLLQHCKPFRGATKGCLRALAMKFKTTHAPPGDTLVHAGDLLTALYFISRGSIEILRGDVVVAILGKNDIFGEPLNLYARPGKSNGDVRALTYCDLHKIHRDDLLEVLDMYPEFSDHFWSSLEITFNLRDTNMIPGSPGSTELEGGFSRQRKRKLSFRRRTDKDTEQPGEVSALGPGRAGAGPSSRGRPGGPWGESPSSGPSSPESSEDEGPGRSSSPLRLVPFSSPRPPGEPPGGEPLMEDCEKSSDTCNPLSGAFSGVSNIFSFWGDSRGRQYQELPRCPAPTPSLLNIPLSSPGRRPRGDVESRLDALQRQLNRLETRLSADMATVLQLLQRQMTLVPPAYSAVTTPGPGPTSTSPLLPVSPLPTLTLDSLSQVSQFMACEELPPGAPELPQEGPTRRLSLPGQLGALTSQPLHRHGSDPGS
row,SMILES,"hERG current change (%, negative = inhibition) at 10uM"
1,C/C=C/c1ccccc1OCc1ccc(C(=O)O)o1,20%
2,Cc1ccccc1CS(=O)(=O)CCC(=O)NCCCN1CCN(c2ccccc2F)CC1,-59.3%
3,COc1cccc(/C=N/NC(=O)CN(C2=NS(=O)(=O)c3ccccc32)c2ccccc2)c1,0.919%
4,CCC1(CC)C(=O)C2=C3C1[C@H](C(=O)OC)C=C(C(=O)OC)C[C@H]3[C@H]1C(=O)NC(=O)[C@H]1[C@H]2C (some centres unmarked),3.57%
5,C=C(C)[C@@H]1CC=C(CN2CCC(N3CCC(C(=O)N4CCCC4)CC3)CC2)CC1,-82.2%
6,Cc1[nH]c2ccccc2c1/C=N/NC(=O)CNC(=O)Cc1ccccc1,15.5%
7,CCCC(C)NS(=O)(=O)c1ccccc1 (centres unmarked),-18.4%
8,O=C(N/N=C/c1cccnc1)c1ccc2c(c1)OCCO2,8.1%
9,Cn1ccnc1SCc1ccc([N+](=O)[O-])cc1,-2.75%
10,O=C(Cn1cnc2ccccc2c1=O)NCCC(=O)Nc1ccc2c(c1)OCO2,16.4%
11,Nc1sc(-c2ccccc2)n[n+]1Cc1cccc2cccnc12.[Br-],-66.7%
12,CCNC(=O)C(=O)N/N=C/c1cc([N+](=O)[O-])ccc1O,4.32%
13,COC(=O)C1=C(C)OC(N)=C(C#N)C1c1cc(C)sc1C (centres unmarked),-0.682%
14,CN(C)CCN=Cc1c(O)n(CCC2=CCCCC2)c(=O)[nH]c1=O,-24.2%
15,Cc1cc(C(F)F)n2nc(C(=O)Nc3sc4c(c3C(N)=O)CCC4)nc2n1,-60.9%
16,Cc1ccc(N2CCN(C3=NC(=O)C(Cc4ccccc4)S3)CC2)cc1 (centres unmarked),-40.1%
17,COCCNC(=O)c1cc(-c2ccccc2)n(Cc2cc(C)no2)n1,0.26%
18,O=C(COc1ccccc1Cl)Nc1ccc(CN2CCCCC2)cc1,-33.7%
19,CC(C)(C)NCC(=O)N/N=C/c1ccc(OCc2ccccc2)cc1,-60.5%
20,COc1ccc(/C=N\NC(=O)c2ccccc2Br)cc1COc1c(F)c(F)cc(F)c1F,-0.654%
21,Cc1cc(C(=O)NN=C2CCCCCCC2)c2ccccc2n1,5.42%

row,SMILES,"hERG current change (%, negative = inhibition) at 10uM"
1,Cc1cccc(-n2c(O)c(C=NCc3ccccn3)c3ccccc3c2=O)c1,-60.9%
2,Cc1ccc(C(=O)N/C(=C\c2ccc([N+](=O)[O-])cc2)C(=O)NCCc2ccccc2)cc1,-33.8%
3,CS(=O)(=O)Nc1ccccc1C(=O)NCC1(N2CCCCC2)CCCCC1,-8.32%
4,Br.CCCCn1c(=N)n(CC(=O)c2ccc(Br)s2)c2ccccc21,-52.8%
5,Cn1c(=O)c2c(ncn2CC(=O)N2CCN(c3ccc([N+](=O)[O-])cc3)CC2)n(C)c1=O,-72%
6,CCN1C(=O)c2ccccc2Sc2ccc(C(=O)NCCCN3CCOCC3)cc21,-17.8%
7,Br.N=c1n(CCN2CCCCC2)c2ccccc2n1CC(=O)c1cccc([N+](=O)[O-])c1,-69%
8,CC(=O)Nc1ccc(OCC(O)CN2CCN(c3ccccc3Cl)CC2)cc1 (centres unmarked),-50.2%
9,O=C(CN1CCN(c2ccc(O)cc2)CC1)Nc1ccc2c(c1)OCCO2,2.24%
10,Cc1cc(C)nc(N2CCC(C(=O)NC3CCCc4ccccc43)CC2)n1 (centres unmarked),17.6%
11,COc1ccc(C(=O)Nc2ccc(-n3nncc3C(C)(C)C)cc2)cc1,-26.4%
12,CC(C)Sc1nnc([C@@H]2CCCN2C(=O)OC(C)(C)C)o1,14.7%
13,O=C1OCC(CO)(CO)N=C1NNc1ccc(Cl)c(Cl)c1,8.16%
14,CCOC(=O)C1=C(C)N=c2s/c(=C/c3cccc([N+](=O)[O-])c3O)c(=O)n2C1c1ccccc1 (centres unmarked),-20.4%
15,O=C1NC(c2ccccc2)CCC1(Cl)Cl (centres unmarked),6.57%
16,O=C(Cc1ccc([N+](=O)[O-])cc1)NC1CCCCCC1,7.55%
17,O=C(CCn1nc(-c2ccc(Cl)cc2)ccc1=O)N1CCN(c2ccccc2)CC1,-45.9%
18,Cc1cccc(Oc2ccccc2NC(=O)CN2C(=O)NC3(CCCC3)C2=O)c1,-6.76%
19,CC1(C)[C@H]2CC=C(CN3CCC(N4CCC(C(=O)N5CCCC5)CC4)CC3)[C@@H]1C2,-25.1%
20,COc1ccccc1N1CCN(CC(=O)c2ccc(F)cc2)CC1.Cl,15.7%
